Source: PubChem
Rows were chosen to be rich in hits. Some 27% of all compounds tested hit in one or more screens of this group.
EphB4 antag = EphB4-ephrin-B2 interaction antagonists, primary screen, biochemical, TNYL-RAW peptide probe, fluorescence polarization. Ephrin type-B receptor 4 (Homo sapiens), P54760. inhibition, % at 7 µM. EphB4 LBD / TNYL-RAW-Alexa532 peptide. actives 0.15% (n = 97,000). AID 720, 2007;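 active means inhibition above the screen-wide mean inhibition plus 3 SD, cut at about 15% in these data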;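 further: 0% = DMSO wells and 100% = excess unlabeled TNYL-RAW peptide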
Target sequence (P54760 whole entry, looked up, the tested form may be a part): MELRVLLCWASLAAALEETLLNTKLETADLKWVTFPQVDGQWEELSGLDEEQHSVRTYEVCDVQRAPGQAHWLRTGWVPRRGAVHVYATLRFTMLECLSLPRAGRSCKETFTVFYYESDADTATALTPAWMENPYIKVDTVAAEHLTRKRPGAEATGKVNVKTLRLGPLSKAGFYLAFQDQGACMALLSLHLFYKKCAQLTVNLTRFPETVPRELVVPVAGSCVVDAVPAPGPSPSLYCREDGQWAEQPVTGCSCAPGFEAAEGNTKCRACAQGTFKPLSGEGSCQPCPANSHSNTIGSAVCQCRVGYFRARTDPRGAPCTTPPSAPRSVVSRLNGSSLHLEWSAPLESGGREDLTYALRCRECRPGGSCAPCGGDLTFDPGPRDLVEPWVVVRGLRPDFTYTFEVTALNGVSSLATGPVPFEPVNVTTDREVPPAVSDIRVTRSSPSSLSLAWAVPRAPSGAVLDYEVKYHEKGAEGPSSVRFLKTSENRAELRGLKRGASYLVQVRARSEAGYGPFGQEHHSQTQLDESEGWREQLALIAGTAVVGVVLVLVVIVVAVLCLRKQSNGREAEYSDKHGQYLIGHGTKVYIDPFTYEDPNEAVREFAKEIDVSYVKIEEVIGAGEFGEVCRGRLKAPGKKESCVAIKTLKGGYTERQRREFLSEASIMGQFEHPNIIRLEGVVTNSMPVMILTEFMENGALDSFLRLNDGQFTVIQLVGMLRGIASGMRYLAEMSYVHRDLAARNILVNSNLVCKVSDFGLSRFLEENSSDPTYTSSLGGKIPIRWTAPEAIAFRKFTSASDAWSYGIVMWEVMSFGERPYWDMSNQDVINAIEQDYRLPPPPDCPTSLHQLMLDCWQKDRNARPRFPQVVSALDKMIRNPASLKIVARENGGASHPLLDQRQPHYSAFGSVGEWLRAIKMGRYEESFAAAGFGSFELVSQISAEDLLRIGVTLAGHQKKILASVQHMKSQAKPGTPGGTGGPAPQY
CYP2C9 inhib = blockers of cytochrome P450 2C9 activity – biochemical, luminescence, ADME assay, primary screen. P11712. CYP2C9 Supersomes, luciferin-H conversion. inhibition, % at 5 µM. actives 20% (n = 96,000);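 active means blocking of liver enzyme CYP2C9 beyond about 50% at 5 µM, limit read from the data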
CYP2C19 inhib = blockers of cytochrome P450 2C19 activity – biochemical, luminescence, ADME assay, primary screen | CYP2C19 Supersomes, luciferin-H EGE luminescence, 30 min | inhibition, % at 5 µM | actives 21% (n = 96,000) | AID 778, 2007;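 active means CYP2C19 inhibition above a set limit at 5 µM in the primary screen, cut at about 50% in these data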;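 further: plate controls were negative control wells for no effect and 2.5 mM tranylcypromine positive control for full effect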
CYP2C19 activ = human CYP2C19 activators, primary screen, biochemical, luminescence; recombinant CYP2C19, luciferin-H EGE luminescence; stronger effect = higher value; 0 = fully inhibited enzyme, 1 = untreated enzyme; activation factor at 5 µM; 96,000 tested, under 10 active; Cytochrome P450 2C19 (Homo sapiens), P33261;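 active means activation factor of at least 2 at 5 µM in the primary screen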;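 further: 0 = wells with 2.5 mM tranylcypromine and 1 = vehicle-only wells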
CYP2C9 act = human CYP2C9 activators, primary screen, biochemical, luminescence | Cytochrome P450 2C9 (Homo sapiens), P11712 | activation factor at 5 µM | recombinant CYP2C9, luciferin-H conversion; stronger effect = higher value; factor 1 = untreated enzyme, 0 = blocked | actives 1.4% (n = 96,000);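 active means activation factor of 2 or more for CYP2C9 at a 5 µM dose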;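 further: 0 = sulfaphenazole-blocked wells and 1 = vehicle-only wells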
Numbers without * were called inactive; nt = no result shown.

SMILES	EphB4 antag	CYP2C9 inhib	CYP2C19 inhib	CYP2C19 activ	CYP2C9 act
CCCc1ccc(-c2cc(C(=O)NN3CCOCC3)c3ccccc3n2)cc1	1	87*	39	0.6	0.1
CCOC(=O)c1c2n(c3ccc(O)cc13)CCC2	5	nt	nt	nt	nt
S=c1[nH]nc(-c2ccccc2)n1C1C=CCCC1 (stereo not given)	nt	-4	68*	0.3	1
CCC(C)(C(=O)NC1CCCC1)N(Cc1ccco1)C(=O)Cc1cccs1 (stereo not given)	1	16	6	0.9	0.8
CC(C)C(=O)Nc1cccc(NC(=O)CCN2C(=O)c3ccccc3S2(=O)=O)c1	-9	97*	87*	0.1	0
COc1cccc(NC(=O)c2ccc3c(c2)N(CC(=O)N2CCCCC2)C(=O)C(C)(C)O3)c1	2	64*	12	0.9	0.4
COC(=O)c1cc(NC(=O)c2cc(C)oc2C)cc(C(=O)OC)c1	4	nt	nt	nt	nt
COc1cccc(/C=C2\C(=O)C(=O)c3ccccc32)c1	-1	13	8	0.9	0.9
COC(=O)c1ccccc1NS(=O)(=O)c1ccc2c3c(cccc13)C(=O)N2	4	100*	76*	0.2	0
Cn1c(SCc2ccc(C(=O)Nc3nccs3)cc2)nnc1-c1ccccc1	-4	68*	32	0.7	0.3
OCCCc1nc2n(n1)C(c1ccccc1)C=C(c1ccccc1)N2 (stereo not given)	5	-2	-1	1	1
Cc1cc(S(=O)(=O)Nc2ccc(F)cc2)c(C)s1	2	51*	84*	0.2	0.5
COCCCNS(=O)(=O)c1ccc2c3c(cccc13)C(=O)S2	3	nt	nt	nt	nt
COc1ccc(CNC(=O)c2ccc(NC(=O)CC3SC(N4CCCC4)=NC3=O)cc2)cc1 (stereo not given)	6	-2	13	0.9	1
O=c1cc(CSc2nc3ccccc3[nH]2)c2ccccc2[nH]1	-3	38	34	0.7	0.6
CCc1ccc(NC(=O)CSC2=C(C#N)C(c3ccco3)C3=C(CCCC3=O)N2)cc1 (stereo not given)	2	19	33	0.7	0.8
Cc1cccc(CC(Cc2nc3ccccc3[nH]2)c2nc3ccccc3[nH]2)c1 (stereo not given)	5	88*	93*	0.1	0.1
COc1ccc(C2C(=O)N(C3CCCCC3)CC(=O)N2C2CCCCC2)cc1 (stereo not given)	-7	53*	31	0.7	0.5
CCOC(=O)CSc1nnc(CSc2nc(C)cc(C)n2)n1Cc1ccco1	-4	21	47	0.5	0.8
COc1ccc(-c2nc(CSCC(=O)NC3CCCc4ccccc43)c(C)o2)cc1 (stereo not given)	4	58*	63*	0.4	0.4
CCOC(=O)c1sc(NC(=O)CSc2nc(-c3ccco3)cc(C(F)(F)F)n2)c(C#N)c1C	7	74*	43	0.6	0.3
O=C(CCn1c(=O)oc2ccccc21)NCCCN1CCCC1=O	nt	-13	-6	1.1	1.1
CCC(NC(=O)C1(C)CC1(Br)Br)c1ccc(C)cc1 (stereo not given)	1	16	40	0.6	0.8
COc1ccc(N(CC(=O)Nc2cccc(N(C)S(C)(=O)=O)c2)S(C)(=O)=O)cc1OC	2	10	3	1	0.9
Cc1cc(C)c(S(=O)(=O)N2CCC(C(=O)NCc3ccc(Cl)cc3Cl)CC2)c(C)c1	5	-185	35	0.7	2.9*
SMILES	EphB4 antag	CYP2C9 inhib	CYP2C19 inhib	CYP2C19 activ	CYP2C9 act
O=C(NC1CCCCC1)c1cc(-c2ccco2)on1	-10	-176	0	1	2.8*
CN(C(=O)c1ccccc1Cl)C1CCCCC1	3	37	75*	0.2	0.6
COc1ccc(CNC(=O)C(c2ccc(C)o2)N(C(=O)c2csnn2)c2ccc(C(C)C)cc2)cc1 (stereo not given)	1	52*	51*	0.5	0.5
O=C(CC1N=C2c3ccccc3N=C(SCc3ccc(Cl)cc3)N2C1=O)NCc1ccco1 (stereo not given)	-1	72*	5	0.9	0.3
CSc1nc(N2CCOCC2)c2c(c1C#N)CCCCC2	2	79*	47	0.5	0.2
COc1ccc(C2C(C(C)=O)=C(C)N=c3s/c(=C\c4ccc5c(c4)OCO5)c(=O)n32)c(OC)c1 (stereo not given)	-1	nt	nt	nt	nt
O=C(CSc1ncn(-c2ccccc2)n1)Nc1ccc2c(c1)OCCO2	nt	46	43	0.6	0.5
O=C(O)CSC1CC(=O)N(c2ccc(Cl)cc2)C1=O (stereo not given)	nt	-3	2	1	1
CCOC(=O)c1ccc(NC(=O)CCNS(=O)(=O)c2ccc3c(c2)oc(=O)n3C)cc1	nt	-30	10	0.9	1.3
Clc1ccc(-n2c(SC/C=C/c3ccccc3)nnc2-c2cccnc2)cc1	-3	34	56*	0.4	0.7
CCCn1nnnc1SCC(=O)Nc1ccc(F)cc1	0	19	96*	0	0.8
CCCCOc1cccc(/C=N/NC(=O)c2csc(C)c2C)c1	3	-2	-9	1.1	1
Cc1[nH]n(-c2ccccc2)c(=O)c1Sc1ccc(Cl)cc1	-7	86*	52*	0.5	0.1
Cc1ccccc1Nc1nnc(SCc2cc(=O)n3ccsc3n2)s1	-2	20	12	0.9	0.8
COc1ccc(C(=O)Nc2ccccc2C(=O)NCCCn2ccnc2)cc1	5	100*	85*	0.2	0
Cc1cc2ncn(CCOc3ccccc3)c2cc1C	-5	22	32	0.7	0.8
COCCCNC(=O)c1ccccc1NS(C)(=O)=O	4	-5	1	1	1.1
CC1=C(CC(=O)c2ccc(Cl)cc2)C(=O)c2ccccc2C1=O	1	44	51*	0.5	0.6
CCC(C(=O)Nc1cnccn1)c1ccccc1 (stereo not given)	-4	18	60*	0.4	0.8
c1cc2c(cc1CN1CCOCC1)OCO2	-3	6	30	0.7	0.9
CC(=O)OCn1nnc2ccccc2c1=O	5	nt	nt	nt	nt
CCN(CC)C(=O)CSc1nnc(-c2ccncc2)n1N	8	-4	0	1	1
O=C(NCc1ccc(Cl)cc1Cl)C(=O)N1CCCCC1	4	-282	17	0.8	3.8*
COC(=O)C(NC(C)=O)(Nc1nc2c(C)cc(C)cc2s1)C(F)(F)F (stereo not given)	5	99*	92*	0.1	0
CCCCOc1ccc(-c2nnn(C(C)(C)C(=O)OC)n2)cc1	6	57*	42	0.6	0.4
C=CCNC(=O)c1ccncc1	-3	-10	3	1	1.1
CC(C)COC(=O)c1cccc2c1-c1ccccc1/C2=N\O	-1	nt	nt	nt	nt
